The whole screen tested about 340,000 compounds, of which about 6,200 (1.8%) were called active. A call without a number means that no potency is given here. About 10% were inconclusive and are not listed. Calls follow the shape of the dose curve; as a rule, active = well fitted activation curve with a large enough effect; inconclusive = small, poorly fitted or top-dose-only effect; inactive = no such curve, though single readings can be large or run the other way. For the sample, actives were picked, then their nearest neighbours and some compounds at random.
Potency is read from the fitted curve at half-maximal effect.

This assay can be described thus: A quantitative high throughput screen for small molecules that induce DNA re-replication in SW480 colon adenocarcinoma cells. Also: nearly all actives have a fitted effect of over 55% in size. As to conditions: Hoechst DNA content imaging, 48 h; series mostly up to 46.1 µM. In short, it runs like this:
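Hoechst fluorescence of nuclei (405 nm excitation, 500-530 nm emission) measured by plate-scanning imager after 48 hr compound exposure at 37 C; re-replication scored as increased number of nuclei with elevated intensity.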
As for `CCOC(=O)c1ccc(N/C(=N/S(=O)(=O)c2ccccc2)c2ccccc2)cc1`, the Potency is 20.6 µM (active).
Still for that read-out and setting: as for `Cc1nnc2n1N=C(c1ccccc1)CS2`, the entry is “inactive”.
As to `COc1ccc(S(=O)(=O)N(C)C[C@H]2Oc3ccc(NS(=O)(=O)c4cccs4)cc3CC(=O)N([C@H](C)CO)C[C@H]2C)cc1`, the re-replication activation was -2.46% [at 9.22 µM] (inactive).
Take `COc1ccc(C)cc1S(=O)(=O)N(CC(=O)Nc1cccc([N+](=O)[O-])c1)c1ccc(C)cc1`: the Potency result is “inactive”.
On the same count and under the same terms, with `CSCCC(NC(=O)COc1ccccc1)C(=O)N1CCN(c2cccc(C(F)(F)F)c2)CC1` (stereo not drawn) the entry was “inactive”; with `COc1cc(C(=O)NC2CCN(Cc3ccccc3)CC2)cc(Cl)c1OC(C)C`, 18.4 µM (active).
For the molecule `Cc1noc(C)c1NC(=O)Nc1ccc2c(c1)C(=O)N([C@H](C)CO)C[C@H](C)[C@@H](CN(C)S(=O)(=O)c1cn(C)cn1)O2`, the Potency entry was “inactive”.
The same measure, in the same setting: with `Clc1ccc(CN2CCN(/N=C/c3cccnc3)CC2)cc1` the entry was “inactive”.
As to `COc1cccc(NC(=O)c2ccc(Cn3cc([N+](=O)[O-])cn3)o2)c1`, the Potency entry was “inactive”.
Same read-out and setting: with `Cn1c(N)c(C(=O)COC(=O)c2ccc3ccccc3c2)c(=O)n(C)c1=O` the entry was “inactive”.
On the same count and under the same terms, as for `Cc1nnc(N/N=C/C2CC=CCC2)[nH]c1=O` (stereo not drawn), the entry is “inactive”.
For `Cc1ccc(NC(=O)c2c(NC(=O)CCC(=O)O)sc3c2CCCCC3)cc1`, the Potency result is “inactive”.
In the case of `O=[N+]([O-])c1ccccc1/C=C/CN1CCC(O)CC1`, the Potency result is “inactive”.
The same measure, in the same setting: as for `COc1ccc(CNC(=O)COC(=O)C2=Cc3ccccc3OC2)cc1`, the entry is “inactive”; as for `COc1ccccc1C(=O)NCC(=O)OCC(=O)NNC(=O)c1ccc(Br)cc1`, “inactive”.
On to `CN(C)S(=O)(=O)c1cccc(-c2nn(-c3ccccc3)cc2/C=C2\SC(=S)N(CC(=O)O)C2=O)c1`, for which the Potency is 16.4 µM (active).
The same measure, in the same setting: as for `O=C(NCCc1ccccc1)c1cccc(NC(=O)c2ccccc2)c1`, the entry is “inactive”; as for `CCN(C[C@H]1N[C@@](Cc2ccccc2)(C(=O)OC)[C@H]2C(=O)N(Cc3ccccc3)C(=O)[C@@H]12)C(=O)c1ccc(C)cc1`, “inactive”; as for `Cc1ccc(CN(C)CC(=O)Nc2cccc([N+](=O)[O-])c2)o1`, “inactive”.
The same measure, in the same setting: with `CN(C)C(=O)CCc1ccc2c3c([nH]c2c1)[C@]1(CCc2ccccc2)[C@@H](C(=O)N2CCCCC2)C[C@H](CC(=O)NCCC2=CCCCC2)C(=O)N1CC3` the entry was “inactive”.
As for `Oc1ccccc1CN1CCN(C(c2ccccc2)c2ccccc2)CC1`, the Potency entry is “inactive”.
As for `O=c1c2ccccc2ncn1CCc1ccncc1`, the Potency result was “inactive”.
On the same count and under the same terms, with `COc1ccc2oc(N)nc2c1` the entry was “inactive”.
With `COc1ccc(Br)cc1/C=N/Nc1ccc(S(=O)(=O)Nc2ccccc2C(=O)O)cc1[N+](=O)[O-]`, the Potency entry was “inactive”.
Consider `COc1ccc(C(=O)CC(=O)C(=O)Nc2cc([N+](=O)[O-])ccc2OC)cc1`, for which the Potency entry was “inactive”.
Take `O=C1CC(C(=O)O)NC(=S)N1` (stereo not drawn): the Potency result is “inactive”.
Same read-out and setting: as for `CC(=O)C[C@H](O)CC(=O)[C@@H]1OC(=O)[C@@H](C)C/C=C\Cc2ccccc21`, the entry is “inactive”; as for `O=C(CCC(=O)N1CCN(S(=O)(=O)c2ccc(Cl)cc2)CC1)NCc1cccc(C(F)(F)F)c1`, “inactive”.
The same measure, in the same setting: as for `C[C@H](CO)N1C[C@H](C)[C@H](CN(C)CC2CC2)Oc2ccc(NC(=O)CCN3CCOCC3)cc2C1=O`, the entry is “inactive”; as for `CCCCN(CCCC)CC(O)Cn1c2ccccc2c(=O)c2ccccc21` (stereo not drawn), 7.31 µM (active).
Still for that read-out and setting: with `Cc1cc(C(=O)OCC(=O)N2C(C)CCCC2C)c2ccccc2n1` (stereo not drawn) the entry was “inactive”; with `COc1cc(OC)cc(-c2c(C#Cc3ccsc3)c3cc(-c4ccc(SC)cc4)ccc3n2C)c1`, “inactive”; with `CCC(=O)Nc1ccc2nc(C)n(Cc3ccccc3Cl)c(=O)c2c1`, “inactive”.
Turning to `CC(C)(C)c1cc(C(=O)NN)n(Cc2ccc(Cl)cc2Cl)n1`, the Potency was 11.6 µM (active).
Same read-out and setting: as for `Cc1ccc(C(=O)NCC(c2cccs2)N(C)C)cc1S(=O)(=O)N1CCOCC1` (stereo not drawn), the entry is “inactive”; as for `CC(=O)NC(CC(=O)Nc1ccc(S(=O)(=O)N2CCOCC2)cc1)c1ccccc1` (stereo not drawn), “inactive”; as for `O=C(Nc1cccc(S(=O)(=O)N2CCCCC2)c1)c1cncc(Br)c1`, “inactive”.
On the same count and under the same terms, with `O=[N+]([O-])c1cc(Br)c(O)c(/C=N/Nc2nc3ccccc3s2)c1` the figure was 3.26 µM (active); with `O=C(NNC(=O)c1ccc2ccccc2c1)c1ccc(Cl)cc1`, “inactive”; with `Nc1c(C(=O)NCc2ccccc2)sc2nc3c(cc12)C(=O)CCC3`, “inactive”.
With `COc1cccc(/C=N/Nc2ncc(C(F)(F)F)cc2Cl)c1O`, the Potency was 0.92 µM (active).
On the same count and under the same terms, as for `O=C(COC(=O)/C=C/c1ccc(Br)o1)Nc1cccc(S(=O)(=O)N2CCOCC2)c1`, the entry is “inactive”; as for `O=C(NCCC(=O)N1O[C@@H]2C=C[C@H]1C2)OCC1c2ccccc2-c2ccccc21`, “inactive”; as for `O=[N+]([O-])c1ccccc1/C=C/CN1CCCC(CO)C1` (stereo not drawn), “inactive”.
For `O=C(N/N=C/c1cc2c(cc1Br)OCO2)C1COc2ccccc2O1` (stereo not drawn), the Potency entry was “inactive”.
As to `CCc1ccc2c(c1)C1(NN=C(c3ccccc3)S1)C(=O)N2` (stereo not drawn), the Potency was 10.3 µM (active).
With `CC(=O)c1ccc(NC(=O)C(C)OC(=O)c2ccc(NS(=O)(=O)c3ccc4[nH]c(=O)[nH]c4c3)cc2)cc1` (stereo not drawn), the Potency entry is “inactive”.
The same measure, in the same setting: as for `Fc1ccc(N2N=C(c3cccs3)CC2c2ccco2)c(F)c1` (stereo not drawn), the figure is 23.1 µM (active); as for `COc1cccc(NC(=O)C2c3cc(OC)c(OC)cc3C(=O)N(C)C2c2cccnc2)c1` (stereo not drawn), “inactive”; as for `O=C(Oc1ccc(Br)cc1)c1cccnc1`, “inactive”.
For `Oc1ccccc1C=NC1CCCCC1N=Cc1ccccc1O` (stereo not drawn), the Potency entry is “inactive”.
With `Cc1cc(NC(=O)C(C)SCC(=O)Nc2cccc(S(=O)(=O)N3CCCCCC3)c2)no1` (stereo not drawn), the Potency entry was “inactive”.
Still for that read-out and setting: with `CC(C)C[C@H]1CN([C@@H](CC(C)C)CN2CCC[C@@H]2CN2C(=O)C(=O)NC[C@@H]2Cc2ccccc2)C(=O)C(=O)N1CCc1ccccc1` the entry was “inactive”; with `CN1OC(COC(=O)c2ccc(Cl)cc2)CC1c1ccccc1` (stereo not drawn), “inactive”; with `O=C(NCCCn1ccnc1)c1cc(-c2ccccc2)on1`, 7.31 µM (active).
As to `CN(C)c1ccc(C2N(C)C(=O)c3ccccc3N2C)cc1` (stereo not drawn), the Potency entry was “inactive”.
Still for that read-out and setting: as for `O=C(CCl)Nc1ccc(Sc2ccc(NC(=O)CCl)cc2)cc1`, the figure is 4.61 µM (active); as for `Nn1c(SCC(=O)Nc2ccc3c(c2)CCC3)nnc1C1CC1`, “inactive”; as for `COCCN(C(=O)C(C)N1C(=O)c2ccccc2C1=O)c1c(N)n(CC(C)C)c(=O)[nH]c1=O` (stereo not drawn), “inactive”.
On the same count and under the same terms, as for `CCN1CCN(C(c2cccnc2)c2cc(Cl)c3cccnc3c2O)CC1` (stereo not drawn), the figure is 20.6 µM (active); as for `C[C@@H]1CN([C@H](C)CO)C(=O)c2cc(NC(=O)NC3CCCCC3)ccc2O[C@H]1CN(C)S(C)(=O)=O`, “inactive”.
Same read-out and setting: with `COc1ccc(/C=C2\CCc3ccccc3C2=O)c(OC)c1OC` the entry was “inactive”; with `CC(C)(C)OC(=O)C[C@@H]1C/C=C\C[C@@H](CC(=O)N[C@@H](CO)Cc2ccccc2)C(=O)N2CCC[C@H]2COC1=O`, “inactive”; with `CCOc1ccc2nc(NCCNS(=O)(=O)c3ccccc3)c(C#N)cc2c1`, 18.4 µM (active).
Regarding `Nc1cc(=O)n(Cc2ccccc2)c(=O)n1Cc1ccccc1`, the Potency result was “inactive”.
The same measure, in the same setting: as for `CCOc1ccc2nc(Nc3nc4ccc(NC(C)=O)cc4s3)sc2c1`, the figure is 18.4 µM (active).
Still for that read-out and setting: with `CC(Nc1ccc([N+](=O)[O-])cc1[N+](=O)[O-])c1ccccc1` (stereo not drawn) the entry was “inactive”; with `CCOC(=O)CCCCCC(=O)Nc1ccc2c(c1)CC(=O)N([C@@H](C)CO)C[C@H](C)[C@@H](CN(C)Cc1ccccc1)O2`, “inactive”.
The same measure, in the same setting: with `CCCC1=Nc2cc(C(=O)NCc3ccco3)ccc2Sc2ccccc21` the figure was 5.17 µM (active).
With `Cc1ccnc(SCC(=O)Nc2cccc(S(=O)(=O)N3CCOCC3)c2)n1`, the Potency result was “inactive”.
As to `CCCCNCCS(=O)(=O)NCc1ccccc1`, the Potency entry was “inactive”.
As for `N#C/C(=C(/O)COC(=O)COc1ccc(Cl)cc1)c1nc2ccccc2[nH]1`, the Potency is 29.1 µM (active).
Same read-out and setting: as for `CC(C)N(C(=O)[C@H]1C[C@H](CC(=O)NCCC2=CCCCC2)C(=O)N2CCc3c([nH]c4cc(CCC(=O)N(C)C)ccc34)[C@]12C)C(C)C`, the entry is “inactive”; as for `Cc1cccc(OCC(=O)OCC(=O)Nc2ccc(Cl)cn2)c1`, “inactive”; as for `CCN([C@H](CO)C(C)C)S(=O)(=O)c1ccccc1Br`, “inactive”.
In the case of `Cc1nc(SCc2ccc(F)cc2)c([N+](=O)[O-])[nH]1`, the Potency result was “inactive”.
The same measure, in the same setting: with `O=C(O)c1cccc(N2C(=O)Nc3ccccc3N2O)c1` the entry was “inactive”; with `Cc1ccc(O)c(-c2cc(C(=O)Nc3c(C)n(C)n(-c4ccccc4)c3=O)[nH]n2)c1`, 0.058 µM (active); with `Cc1cc(C)c([N+](=O)[O-])cc1-c1ccc(/C=N/NC(=O)c2nonc2N)o1`, “inactive”.
Still for that read-out and setting: as for `Cc1ccc(NC(=O)CN(C)C(=O)c2ccc(Cl)c(S(=O)(=O)NCc3ccco3)c2)cc1`, the entry is “inactive”.
For `CCC(=O)Nc1sc(C(=O)Nc2ccccc2)c(C)c1C(=O)OC`, the Potency is 20.6 µM (active).
For `O=C(COc1ccccc1F)NNC(=O)c1cc(Br)ccc1Cl`, the Potency entry was “inactive”.
Consider `COC(=O)c1ccc(C)c(NC(=O)Cn2c(C)csc2=O)c1`, for which the Potency result was “inactive”.
The same measure, in the same setting: as for `COC1C(CO)OC(n2cnc3c(=S)nc(N)[nH]c32)C1O` (stereo not drawn), the entry is “inactive”; as for `CC(CN1CCC(n2nccc2NC(=O)C2CCCC2)CC1)c1ccccc1` (stereo not drawn), “inactive”.
Same read-out and setting: with `CN(C)C(CNC(=O)c1cc2ccccc2o1)c1ccccc1` (stereo not drawn) the entry was “inactive”; with `O=C(Cc1ccc(Cl)cc1)c1ccccc1`, “inactive”; with `CC1(C(=O)N/N=C/c2cc3c(cc2Br)OCO3)CC1(Br)Br` (stereo not drawn), “inactive”.
As to `Cc1nn(-c2ccc(F)cc2)c(Cl)c1/C=C(/CCC(=O)O)c1nc2ccccc2s1`, the Potency entry was “inactive”.
On the same count and under the same terms, as for `CC(=O)Nc1ccc(NC(=O)C(C)OC(=O)c2ccccc2C(=O)c2ccc(Cl)c([N+](=O)[O-])c2)cc1` (stereo not drawn), the figure is 16.4 µM (active); as for `Cc1cc(NC(=O)CSCC(=O)NC(C)c2ccccc2)no1` (stereo not drawn), “inactive”.
Turning to `Cc1nc2ccc(NC(=O)c3cccc(S(=O)(=O)N4CCOCC4)c3)cc2s1`, the Potency result is “inactive”.
On to `COc1ccc(C2/C(=C(/O)c3ccc4c(c3)CC(C)O4)C(=O)C(=O)N2Cc2ccncc2)cc1` (stereo not drawn), for which the Potency result is “inactive”.
In the case of `O=C(N/N=C/c1cccc(O)c1)c1cc2c(ccc3ccccc32)o1`, the Potency entry was “inactive”.
With `Cc1ccc(S(=O)(=O)N2CCN(C(=O)c3cc(S(=O)(=O)N4CCOCC4)ccc3F)CC2)cc1`, the Potency entry is “inactive”.
On the same count and under the same terms, with `Cc1nc2ccc(N)nc2nc1C` the entry was “inactive”.
As for `CCN1CCN(C(=O)CSc2ccc(C)cc2)CC1`, the Potency result is “inactive”.
On to `NC(=O)C1(Nc2ccccc2Cl)CCCC1`, for which the Potency result was “inactive”.

These data come from PubChem BioAssay AID624297 (National Center for Advancing Translational Sciences (NCATS), 2012).
